Source: PubChem
IDE exosite inh: exo-site inhibitors of human IDE, primary screen, biochemical, fluorescence anisotropy, probe displacement; Insulin-degrading enzyme (Homo sapiens), P14735; purified IDE, FL-6b probe fluorescence polarization; active compounds read low; z-score at 20 µM; 17,000 compounds, 6.3% hits; AID 1259349, 2017;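 active = z-score of -3 or lower, meaning strong loss of probe binding signal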;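 also: His-tagged human IDE residues 42-1019 made in E. coli with 30 nM FL-6b probe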
Active calls of the source: *; ! = not confirmed by another sample. The full list was thinned out, with hits kept by preference.

SMILES	IDE exosite inh
COc1cccc(S(=O)(=O)N2CCCCN3[C@H](C2)[C@@H](c2ccc(-c4cccnc4)cc2)[C@@H]3CO)c1	-0.39
COCC(=O)N1CC2(C1)CN(Cc1ccc3c(c1)OCO3)[C@H](CO)c1c2c2ccc(OC)cc2n1C	-1.6
Cc1cccc(-c2ccc([C@H]3[C@H](CO)N4CCCCN(S(=O)(=O)c5cccs5)C[C@@H]34)cc2)c1	3.2
COc1ccc(C#Cc2ccc([C@@H]3[C@H]4CN(C(=O)c5ccccc5)CC(=O)N4[C@H]3CO)cc2)cc1	2.1
O=C(C1CCC1)N1CC(=O)N2[C@@H](CO)[C@@H](c3ccc(-c4ccccc4F)cc3)[C@@H]2C1	-5.6*
O=C(CC1CC1)N1CC(=O)N2[C@@H](CO)[C@@H](c3ccc(-c4ccccc4)cc3)[C@@H]2C1	-4.8*
CN(C)CC#Cc1ccc([C@H]2[C@@H](CO)N3C(=O)CN(C(=O)c4cccc(F)c4)C[C@@H]23)cc1	1
CN(C)CC(=O)N1CCCCN2[C@H](CO)[C@H](c3ccc(/C=C/c4ccccc4)cc3)[C@@H]2C1	-7.7*
O=C1CNC[C@@H]2[C@@H](c3ccc(C#Cc4cccnc4)cc3)[C@@H](CO)N12	0.14
CCCNC(=O)N1[C@H](CO)[C@H](c2ccccc2)[C@@H]1CNC(=O)C1CC1	4
C[C@@H]1CN([C@@H](C)CO)C(=O)CCCn2nncc2CO[C@@H]1CN(C)Cc1ccc2c(c1)OCCN2C	-0.0061
CCS(=O)(=O)N1CCCCN2[C@@H](CO)[C@@H](c3ccc(C#Cc4ccccc4OC)cc3)[C@@H]2C1	-20*
COc1cccc(-c2ccc([C@H]3[C@@H](CO)N4CCCCN(C(=O)c5ccc(F)cc5)C[C@H]34)cc2)c1	-3.3*
O=C(CN1CCOCC1)N1CCCCN2[C@H](CO)[C@H](c3ccc(-c4ccccc4)cc3)[C@H]2C1	-2.1
COc1ccc(-c2ccc([C@H]3[C@@H](C#N)N[C@@H]3CO)cc2)cc1	3.1
COc1cccc(-c2ccc([C@@H]3[C@H]4CN(S(=O)(=O)c5cccs5)CCCCN4[C@H]3CO)cc2)c1	4.2
COc1ccc(-c2ccc([C@@H]3[C@H](C#N)N[C@H]3CO)cc2)cc1	4.1
O=C(c1cccc(F)c1)N1CC(=O)N2[C@H](CO)[C@@H](c3ccc(-c4ccccc4)cc3)[C@H]2C1	0.81
O=C(Nc1ccccc1F)N1CC(=O)N2[C@H](CO)[C@H](c3ccc(-c4ccccc4)cc3)[C@@H]2C1	-0.51
O=S(=O)(c1ccccc1)N1[C@H](CO)[C@H]2c3ccccc3NC[C@H]21	1.9
O=C(NC1CCCCC1)N1CC(=O)N2[C@H](C1)[C@H](c1ccc(/C=C/c3ccccc3)cc1)[C@@H]2CO	-3.9*
Cc1ccc(-c2ccc([C@H]3[C@H](CO)N4C(=O)CN(C(=O)CN5CCOCC5)C[C@@H]34)cc2)cc1	0.8
O=C(c1cccc(F)c1)N1CC(=O)N2[C@H](CO)[C@@H](c3ccc(C#Cc4ccc(F)cc4)cc3)[C@@H]2C1	1.3
O=C(C[C@H]1C[C@H]2c3cc(NS(=O)(=O)c4ccc(F)cc4)ccc3O[C@H]2[C@H](CO)O1)N1CCc2ccccc2C1	0.21
O=C(Cc1ccccn1)N1CC(=O)N2[C@H](CO)[C@H](c3ccc(C#CC4CCCCC4)cc3)[C@@H]2C1	-0.63
SMILES	IDE exosite inh
CC(C)CC#Cc1ccc([C@@H]2[C@H]3CN(C(=O)NC(C)C)CC(=O)N3[C@H]2CO)cc1	-0.33
O=C(C1CC1)N1CC(=O)N2[C@H](C1)[C@H](c1ccc(C#Cc3cccc(F)c3)cc1)[C@@H]2CO	-6.1*
COCC(=O)N1[C@H](C#N)[C@H](c2ccccc2-c2ccccc2F)[C@@H]1CO	0.29
COc1ccccc1-c1ccc([C@@H]2[C@@H](C#N)N(C(=O)NC3CCCCC3)[C@@H]2CO)cc1	-10*
N#C[C@@H]1[C@H](c2ccc(-c3cccc(F)c3)cc2)[C@@H](CO)N1C(=O)c1cccnc1	-0.84
CO[C@@H](CN(C)S(=O)(=O)c1cccc(Cl)c1)[C@@H](C)CN(C(=O)Nc1ccccc1F)[C@@H](C)CO	0.9
COc1ccccc1CN1C[C@@H]2N[C@H](C1)C2c1ccc(-c2cccc(C#N)c2)cc1 (stereo partly drawn)	-4*!
N#C[C@H]1[C@@H](c2ccc(/C=C/c3ccccc3)cc2)[C@@H](CO)N1C(=O)C1CCOCC1	-1.3
O=C(c1ccc2c(c1)OCO2)N1C[C@@H]2N[C@H](C1)C2c1ccc(-c2ccccc2F)cc1 (stereo partly drawn)	-2.8
O=S(=O)(c1cccs1)N1CCCCN2[C@H](CO)[C@H](c3ccc(/C=C/c4ccccc4)cc3)[C@@H]2C1	-0.12
CCC(=O)N1CC(=O)N2[C@H](C1)[C@@H](c1ccc(C#Cc3cccnc3)cc1)[C@@H]2CO	-1
C/C=C/c1ccc([C@H]2[C@@H](C#N)N(C(=O)c3cccnc3)[C@H]2CO)cc1	-0.63
O=C1CNC[C@@H]2[C@H](c3ccc(C4=CCCCC4)cc3)[C@H](CO)N12	1.9
O=C(CN1CCOCC1)N1CCCCN2[C@H](CO)[C@H](c3ccc(C#Cc4ccccc4)cc3)[C@@H]2C1	-13*
COCC#Cc1ccc([C@H]2[C@H]3CN(C(=O)COC)CCCCN3[C@H]2CO)cc1	2.4
CO[C@@H](CN(C)Cc1ccc2c(c1)OCO2)[C@H](C)CN(C(=O)Nc1ccc(F)cc1)[C@@H](C)CO	1.6
Cc1ccccc1-c1ccc([C@H]2[C@H](CO)N3CCCCN(C(=O)Nc4ccccc4)C[C@@H]23)cc1	-3.9*
O=C(C1CCC1)N1CC(=O)N2[C@@H](CO)[C@H](c3ccc(-c4ccccc4F)cc3)[C@@H]2C1	-0.8
CCS(=O)(=O)Nc1ccc2c(c1)C(=O)N(C)C[C@@H](OC)[C@@H](C)CN(CC1CCCCC1)[C@@H](C)CO2	-0.36
COc1cccc(S(=O)(=O)Nc2ccc3c(c2)[C@H]2C[C@H](CC(=O)NC4CCCCC4)O[C@@H](CO)[C@H]2O3)c1	-0.78
CC(C)NC(=O)N1CCCCN2[C@H](CO)[C@@H](c3ccc(C#CC4CC4)cc3)[C@@H]2C1	2.1
O=C(N[C@H]1CC[C@@H](CCn2cc(-c3ccccc3F)nn2)O[C@H]1CO)c1ccc2c(c1)OCO2	0.68
CNC[C@H]1Oc2ncc(-c3cncnc3)cc2C(=O)N([C@@H](C)CO)C[C@H]1C	-1.5
Cc1cccc(-c2ccc([C@@H]3[C@@H](CO)N4C(=O)CN(C(=O)c5cnccn5)C[C@@H]34)cc2)c1	-18*
O=C(C[C@H]1CC[C@@H](NS(=O)(=O)c2ccccc2F)[C@H](CO)O1)NCCCN1CCOCC1	0.82
SMILES	IDE exosite inh
N#Cc1cccc(-c2ccc(C3[C@H]4CNC[C@@H]3N4Cc3cc(-c4ccccc4)on3)cc2)c1 (stereo partly drawn)	0.99
N#C[C@H]1[C@@H](c2ccc(C3=CCCCC3)cc2)[C@H](CO)N1C(=O)c1ccccn1	-0.36
O=C(C1CCCCC1)N1CC(=O)N2[C@@H](CO)[C@@H](c3ccc(C#Cc4cccc(F)c4)cc3)[C@@H]2C1	-4.5*
Cc1noc(C)c1NC(=O)N(C)C[C@H]1Oc2cc(C#CCN(C)C)ccc2S(=O)(=O)N([C@H](C)CO)C[C@H]1C	-1.5
COc1ccccc1S(=O)(=O)N1C[C@@H]2N[C@H](C1)C2c1ccc(-c2cccnc2)cc1 (stereo partly drawn)	1.1
O=C(Nc1ccc2c(c1)[C@@H]1C[C@@H](CC(=O)N3CCCCC3)O[C@H](CO)[C@@H]1O2)NC1CCCCC1	-0.18
Cn1cnc(S(=O)(=O)N2CCCCN3[C@H](C2)[C@@H](c2ccc(-c4cccc(F)c4)cc2)[C@@H]3CO)c1	0.69
